DAX1 inh-1 = inhibitors of human orphan nuclear receptor DAX1 (NR0B1) | HEK293 Gal4-DAX1 luciferase reporter, luminescence | inhibition, % at 6.75 µM | 340,000 tested, 0.99% active;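 active = inhibition above the mean over all tested compounds plus 3 SD, cut at about 4.2% in these data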;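 also: 0% = DAX1-transfected cells with DMSO and 100% = empty-vector control cells with DMSO; inhibition shows as a rise in luminescence from relieved DAX1 repression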
Target sequence (P51843 207-470 limits assumed): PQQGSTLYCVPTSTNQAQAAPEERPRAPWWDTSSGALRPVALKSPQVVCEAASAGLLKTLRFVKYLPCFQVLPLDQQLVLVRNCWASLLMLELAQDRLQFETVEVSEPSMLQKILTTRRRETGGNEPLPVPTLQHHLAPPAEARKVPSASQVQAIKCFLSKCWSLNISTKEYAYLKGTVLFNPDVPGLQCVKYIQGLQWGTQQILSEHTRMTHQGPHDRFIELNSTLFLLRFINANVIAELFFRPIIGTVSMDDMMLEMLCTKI
hcDAF-12 act = H. contortus DAF-12 activation, primary screen | HEK293 hcDAF-12 lit1-tk-luc reporter, luminescence; 0% DMSO, 100% Δ7-dafachronic acid | activation, % at 6.8 µM | 370,000 tested, 1.4% active | AID 652067;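 active = activation above the mean of all tested compounds plus 3 SD, cut at about 5.5% in these data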;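 also: 100% = response to 3 µM Δ7-dafachronic acid high control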
hgDAF-12 ag = agonists of H. glycines DAF-12 nuclear receptor; HEK293 GAL4-hgDAF12 UAS-luciferase reporter, agonist luminescence; normalized to butyrate control; activation, % at 6.8 µM; 370,000 tested, 1.8% active; AID 687014;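 active = activation above a cutoff set at the mean of all screened compounds plus 3 SD, cut at about 10% in these data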;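 also: 0% = DMSO wells and 100% = sodium butyrate wells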
ssDAF12 agonist = S. stercoralis DAF-12 activation, primary screen. 370,000 tested, 1% active. activation, % at 6.8 µM. HEK293 ssDAF-12/GRIP1 lit1-tk-luc reporter, luminescence; % of 3 µM dafachronic acid response;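 active = activation above the mean over all tested compounds plus 3 SD, cut at about 0.9% in these data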;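 also: 0% = DMSO-only wells and 100% = 3 µM delta7-dafachronic acid wells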
DAX1 inh-2 = inhibitors of DAX1 repression of SF-1 activated StAR promoter. HEK293T StAR-luciferase reporter, SF-1/DAX-1 repression relief. inhibition, % at 6.8 µM. 370,000 tested, 1.1% active;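 active = inhibition above the mean over all tested compounds plus 3 SD, cut at about 3.6% in these data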;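 also: 0% = DAX-1 cells with DMSO and 100% = cells lacking DAX-1 with DMSO; higher inhibition means more luminescence from relief of DAX-1 repression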
LXR ag = activates human LXR-beta, counter-screen for hcDAF-12 agonists. shares compounds with hcDAF-12 act. HEK293 Gal4-LXR tk-luc reporter, luminescence, 24 h; normalized: DMSO 0%, positive control 100%. activation, % at 6.8 µM. 3,400 tested, under 10 active;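 active = mean percent activation of the reporter above a cutoff set as the average over tested compounds plus their standard deviation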
hcDAF12 conf = confirmation of H. contortus DAF-12 agonists. shares compounds with hcDAF-12 act. HEK293 hcDAF-12 lit1-tk-luc reporter, luminescence; % of Δ7-dafachronic acid response. activation, % at 6.8 µM. 3,400 tested, 61% active;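 active = mean activation across triplicate tests above the threshold derived from the earlier primary screen, cut at about 5.5% in these data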;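 also: 0% = DMSO only wells and 100% = 3 µM Δ7-dafachronic acid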
Numbers without * were called inactive; / = no result shown. Only some compounds are listed: those with a hit (about 4.1% of all), similar ones and a draw of the others.

SMILES	DAX1 inh-1	hcDAF-12 act	hgDAF-12 ag	ssDAF12 agonist	DAX1 inh-2	LXR ag	hcDAF12 conf
C#CCNC(=O)C[C@H]1C(=O)N(CCCOC)C2=CCCCC[C@]21C(=O)OC	/	1	-3	-1	0	/	/
CCN1CCN(c2cc(C)c3cc(NC(=O)c4ccc5c(c4)OCO5)ccc3n2)CC1	0	-2	5	-1	0	/	/
C[C@H]1COc2cc(Br)ccc2S(=O)(=O)N1Cc1cn(Cc2ccc(F)cc2)nn1	/	0	1	-1	0	/	/
Cc1ccc(S(=O)(=O)[N-]c2nc3ccccc3nc2-n2cc[n+](CCC(C)C)c2)cc1	1	2	0	0	1	/	/
O=C(OCC(=O)c1c[nH]c2ccccc12)c1cc2ccccc2cc1O	-1	8.0*	1	-1	0	0	4
O=C(Nc1ccc(OC(F)(F)F)cc1)c1ccc2ccccc2n1	0	7.8*	9	1	1	0	7.7*
CC1=C(C(=O)N(C)C)CC(CC(=O)NCCCN(C)C)C(=O)N1Cc1ccccc1 (stereo unspecified)	1	-2	0	0	0	/	/
CN(C)c1oc(/C=C/c2ccccc2)nc1C#N	2	6.7*	8	0	2	1	6
CCOC(=O)c1cc(-c2c(Cl)cccc2Cl)no1	2	3	0	-1	0	/	/
Clc1ccc(/C=C/c2ncc3ccccn23)cc1	2	11*	11*	1.6*	3	1	5
CCOC(=O)N/C(N)=N/c1nc2ccccc2s1	0	7.0*	11*	0	4.2*	1	5
Cc1ccc(-c2cc(C(=O)Nc3ccncc3)c3ccccc3n2)cc1	0	0	2	-1	0	/	/
O=C(NC1CCCCN(Cc2cccc(Cl)c2)C1=O)c1c(F)cccc1F (stereo unspecified)	/	-1	0	-1	0	/	/
COc1ccc2nc(NC(=O)c3cccs3)sc2c1	/	6.7*	12*	0	1	2	7.2*
Cc1ccc2nc3n(c(=O)c2c1)-c1ncccc1C(=O)NC3Cc1ccccc1 (stereo unspecified)	0	-1	-2	-1	0	/	/
Brc1ccc(C2Nc3cccc4cccc(c34)N2)cc1	1	1	-2	0	-1	/	/
O=C(NCc1ccccn1)c1ccc2c(c1)N(Cc1ccccc1)CCS2	1	-1	-3	-2	0	/	/
Nn1c(SCC(=O)NC(=O)Nc2ccc3c(c2)OCCO3)nnc1C1CC1	-1	-1	4	-1	0	/	/
O=C(Nc1nc(-c2cccs2)c(-c2cccs2)s1)C1CCCC1	-1	8.1*	5	-1	0	0	1
CCN1CCN(/C=N/c2nc(C)cs2)CC1	0	6.8*	8	0	2	0	2
Cc1cc(NC(=O)c2cc(-c3ccccc3C)nc3ccccc23)no1	0	5	-2	0	0	/	/
Cc1ccc(Sc2cnccc2C#N)cc1	0	0	4	-1	0	/	/
O=C(Cc1nnc(NC(=O)c2ccccc2)s1)N/N=C/c1ccco1	-1	7.5*	2	1.3*	1	0	0
O=C1Nc2ccccc2/C1=C/c1cnc(-c2ccccc2)[nH]1	4.7*	9.7*	5	1.2*	1	1	9.8*
CCN1CCN(C(=O)C2CCN(c3nnc(-n4c(C)ccc4C)s3)CC2)CC1	2	11*	4	0	0	0	1
SMILES	DAX1 inh-1	hcDAF-12 act	hgDAF-12 ag	ssDAF12 agonist	DAX1 inh-2	LXR ag	hcDAF12 conf
CCC1CCCCN1CCCNC(=O)Cn1c2ccccc2c2nc(=O)cc(C)n21 (stereo unspecified)	0	8.2*	2	0	1	0	6.7*
COc1ccccc1Cc1c(-c2ccc(F)cc2)nc2ccc(Cl)cn12	/	7.0*	11*	0	4.0*	0	1
COC(=O)[C@]12C[C@H](CC(=O)NCc3ccccc3)C(=O)N(CCC3=CCCCC3)C1=C[C@H](C1CCCC1)O[C@@H]2C	/	2	0	-2	-1	/	/
CNc1nc(-c2ccccc2)[n+](-c2ccc(C)cc2)s1	-2	11*	8	1.1*	2	0	0
CC1(C(=O)NS(=O)(=O)c2ccc(Cl)s2)CCN1C(=O)C1(c2ccc(Cl)cc2)CC1 (stereo unspecified)	/	0	-1	-1	-1	/	/
Cn1nc(-c2ccc(Cl)cc2)c2cc(C(=O)NCCN3CCOCC3)sc21	7.5*	7.3*	5	0	1	0	5
O=C(NCCc1ccc(Cl)cc1)c1n[nH]c2ccccc12	1	-1	7	-1	1	/	/
Cc1ccc(-c2nc3c4ccccc4ccn3c2CC2CCCCC2)cc1	/	7.5*	11*	2.5*	2	0	6.2*
CC(=O)c1sc(NC(=O)c2oc3ccc(F)cc3c2C)nc1C	2	6.9*	3	0	3	1	4
Clc1cccc(-c2nc3ccc(Br)cn3c2Cc2ccsc2)c1	/	4	8	-1	3	/	/
O=C(Nc1ccccc1O)c1ccc([N+](=O)[O-])cc1	0	7.0*	6	1.4*	1	0	3
Cc1ccc(NC(=O)Nc2ccccc2)cc1[N+](=O)[O-]	1	7.5*	5	-2	1	0	2
O=C(Nc1nc2ccccc2s1)C1=NN(c2ccccc2)C(=O)CC1	0	6.8*	1	-1	0	0	4
COc1cc(Cc2nc3ccc(S(=O)(=O)N4CCOCC4)cc3[nH]2)cc(OC)c1OC	0	8.0*	1	-2	-1	0	-1
COc1ccc(-c2nnc(SCC(=O)N/N=C(\C)c3ccc(-c4ccccc4)cc3)n2-c2ccc(C)cc2)cc1	/	3	1	-1	0	/	/
COc1ccc(OCc2cc(C(=O)N(Cc3nccn3C)C(C)C)no2)c2ccccc12	0	7.3*	7	0	-1	0	6.9*
Cc1ccc(NC(=O)c2ccc(F)cc2F)cc1	2	8.9*	8	0	2	1	4
CCOC(=O)c1c(CN2CCN(C)CC2)n(-c2ccccc2)c2cc(Br)c(O)cc12	2	-2	-1	-2	0	/	/
CC(C)C[C@H]1COc2c(Cl)cccc2S(=O)(=O)N1Cc1ccc(F)cc1F	/	2	4	-1	-1	/	/
COc1ccc(-n2c(SCC(=O)Nc3ccccc3-c3ccccc3)nnc2-c2ccccc2)cc1	/	-2	1	0	-1	/	/
COc1ccc(CN(C)S(=O)(=O)c2nnc(NC(=O)c3ccccc3OC)s2)cc1OC	0	7.7*	2	0	1	0	4

Compound activity (PubChem BioAssay)
